In publication PMC5540273 (PLoS ONE, 2017):

Key:
Details in all cases: concentration: 1 μM, replicates: in singlicate; n = 1
BMX = tested on: BMX
BRAF = tested on: BRAF
BRK = tested on: T1, BRK
T1 construct: gene PTK6

BRSK1 = tested on: BRSK1
BRSK2 = tested on: BRSK2
BTK = tested on: BTK
BUB1 = tested on: BUB1
CAMK1B = tested on: CAMK1B
CAMK1D = tested on: CAMK1D
CAMK1G = tested on: CAMK1G
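Also: KINOMEscan kinase panel screen.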

CN1CCN(Cc2cccc(-c3ccc4c(Nc5ccc(Oc6ccccc6)cc5)ccnc4c3)c2)CC1 [GW578342]
%Inh (BMX): 20% | %Inh (BRAF): 0% | %Inh (BRK): 90.2% | %Inh (BRSK1): 0% | %Inh (BRSK2): 1% | %Inh (BTK): 90.8% | %Inh (BUB1): 35% | %Inh (CAMK1B): 10% | %Inh (CAMK1D): 7% | %Inh (CAMK1G): 0%

COc1cccc(-c2ccc3c(NC(=O)C4CC4)n[nH]c3n2)c1 [SB-710903]
%Inh (BMX): 0% | %Inh (BRAF): 0% | %Inh (BRK): 3% | %Inh (BRSK1): 8% | %Inh (BRSK2): 3% | %Inh (BTK): 29% | %Inh (BUB1): 82% | %Inh (CAMK1B): 11% | %Inh (CAMK1D): 0% | %Inh (CAMK1G): 0%

CCCCc1nn2ncccc2c1-c1ccnc(Nc2ccc(N3CCN(C)CC3)cc2)n1 [GW684941]
%Inh (BMX): 53% | %Inh (BRAF): 86% | %Inh (BRK): 69% | %Inh (BRSK1): 3% | %Inh (BRSK2): 0% | %Inh (BTK): 57% | %Inh (BUB1): 93.3% | %Inh (CAMK1B): 25% | %Inh (CAMK1D): 0% | %Inh (CAMK1G): 0%

COc1cc(Nc2nccc(N3CCC(NC(=O)c4cc5ccccc5s4)C3)n2)cc(OC)c1OC (stereo not shown) [GSK1379760]
%Inh (BMX): 1% | %Inh (BRAF): 4% | %Inh (BRK): 11% | %Inh (BRSK1): 0% | %Inh (BRSK2): 4% | %Inh (BTK): 67% | %Inh (BUB1): 26% | %Inh (CAMK1B): 49% | %Inh (CAMK1D): 14% | %Inh (CAMK1G): 18%

CCc1ccc(-c2ccc3c(c2)-c2c(cnn2C)S(=O)(=O)N3C)cc1
%Inh (BMX): 0% | %Inh (BRAF): 0% | %Inh (BRK): 1% | %Inh (BRSK1): 19% | %Inh (BRSK2): 0% | %Inh (BTK): 3% | %Inh (BUB1): 15% | %Inh (CAMK1B): 0% | %Inh (CAMK1D): 0% | %Inh (CAMK1G): 5%

CCn1c(-c2nonc2N)nc2c(C#CC(C)(C)O)ncc(OCCCCN)c21.O=C(O)C(F)(F)F.O=C(O)C(F)(F)F [GSK507274]
%Inh (BMX): 19% | %Inh (BRAF): 8% | %Inh (BRK): 27% | %Inh (BRSK1): 0% | %Inh (BRSK2): 0% | %Inh (BTK): 0% | %Inh (BUB1): 37% | %Inh (CAMK1B): 0% | %Inh (CAMK1D): 40% | %Inh (CAMK1G): 7%

COCCOCCOc1cc2ncc3c4ccc(C#N)cc4[nH]c3c2cc1OC
%Inh (BMX): 35% | %Inh (BRAF): 0% | %Inh (BRK): 18% | %Inh (BRSK1): 0% | %Inh (BRSK2): 12% | %Inh (BTK): 0% | %Inh (BUB1): 96.7% | %Inh (CAMK1B): 14% | %Inh (CAMK1D): 25% | %Inh (CAMK1G): 1%

COc1cccc(C2=C(Nc3ccc(Cl)c(C(=O)O)c3)C(=O)NC2=O)c1 [SB-390769]
%Inh (BMX): 0% | %Inh (BRAF): 13% | %Inh (BRK): 38% | %Inh (BRSK1): 0% | %Inh (BRSK2): 0% | %Inh (BTK): 25% | %Inh (BUB1): 44% | %Inh (CAMK1B): 28% | %Inh (CAMK1D): 0% | %Inh (CAMK1G): 0%

COc1cccc(NC(=O)NC2CCN(c3ccnc(Nc4cc(OC)c(OC)c(OC)c4)n3)C2)c1 (stereo not shown) [GSK1379763]
%Inh (BMX): 2% | %Inh (BRAF): 5% | %Inh (BRK): 0% | %Inh (BRSK1): 0% | %Inh (BRSK2): 0% | %Inh (BTK): 0% | %Inh (BUB1): 18% | %Inh (CAMK1B): 35% | %Inh (CAMK1D): 4% | %Inh (CAMK1G): 17%

Clc1ccc(-c2nn3ncccc3c2-c2ccnc(Nc3ccc4c(c3)OCCO4)n2)cc1 [GW829116]
%Inh (BMX): 0% | %Inh (BRAF): 52% | %Inh (BRK): 0% | %Inh (BRSK1): 0% | %Inh (BRSK2): 0% | %Inh (BTK): 0% | %Inh (BUB1): 93.1% | %Inh (CAMK1B): 0% | %Inh (CAMK1D): 0% | %Inh (CAMK1G): 0%
